USP30 inh = blocks human USP30 ubiquitin-rhodamine cleavage | purified USP30, Ub-rhodamine cleavage fluorescence | inhibition, % at 25 µM | 5.3% of 47,000 active
Target sequence (Q70CQ3 whole entry, looked up): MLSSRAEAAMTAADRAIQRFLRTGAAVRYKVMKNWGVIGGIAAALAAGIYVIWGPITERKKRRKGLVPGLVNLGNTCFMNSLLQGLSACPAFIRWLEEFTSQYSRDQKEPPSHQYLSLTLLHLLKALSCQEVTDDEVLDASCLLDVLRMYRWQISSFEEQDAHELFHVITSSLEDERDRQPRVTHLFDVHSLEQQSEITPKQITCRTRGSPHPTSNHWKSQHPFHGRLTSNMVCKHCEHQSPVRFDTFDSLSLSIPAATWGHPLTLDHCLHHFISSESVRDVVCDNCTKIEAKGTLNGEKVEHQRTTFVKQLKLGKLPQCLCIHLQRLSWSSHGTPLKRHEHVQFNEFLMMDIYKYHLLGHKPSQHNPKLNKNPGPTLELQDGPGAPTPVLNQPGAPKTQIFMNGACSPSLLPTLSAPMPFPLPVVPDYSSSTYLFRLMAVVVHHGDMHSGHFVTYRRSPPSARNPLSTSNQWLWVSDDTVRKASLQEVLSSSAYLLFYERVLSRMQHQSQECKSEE
USP8 inh = blocks human USP8 ubiquitin-rhodamine cleavage; P40818; purified USP8, Ub-rhodamine cleavage fluorescence, 30 min; inhibition, % at 20 µM; 4.2% of 47,000 active
USP17 inh = blocks human USP17 ubiquitin-rhodamine cleavage; 6.5% of 47,000 active; purified USP17, Ub-rhodamine cleavage fluorescence, 3 h; inhibition, % at 50 µM; AID 1645855; A8MUK1
* = called active by the depositor; i = inactive; x = no result given. Compounds with a hit are over-represented: about 12% of the library has one in this group of screens. Rule as the data show it: active = inhibition above about 30%; inactive = the rest.

SMILES | USP30 inh | USP8 inh | USP17 inh
Cc1c(C(=O)NCc2ccccc2F)oc2ccc3c(c12)C(=O)CC1(CCCC1)O3 | 26 | 0 | 16
Cc1ccccc1N(CC(=O)NCc1ccc2c(c1)OCO2)C(=O)c1ccc2c(c1)OCCO2 | 16 | 7 | 25
Cc1ccc(Cl)cc1NC(=O)COC(=O)c1ccccc1OCc1ccc(Cl)cc1 | 17 | 0 | 1
Cc1cc(C)cc(-n2nnc(C(=O)NC3CCCC3)c2N)c1 | -9 | -9 | -2
CN(CC(=O)N1c2ccccc2OCC1c1ccccc1)Cc1ccco1 (stereo unspecified) | -6 | 12 | 0
O=C(Cn1cnc2ccccc2c1=O)NC1CCCC1 | -8 | -5 | -1
CN1CCC(Nc2nc(-c3ccncc3)nc3c2CCC3)CC1 | -3 | 2 | -11
COc1ccc(CNS(=O)(=O)c2c(C)[nH]c(C)c2-c2nc(C)no2)cc1 | 25 | 20 | 14
Cn1nc(C(C)(C)C)cc1C(=O)N1CCC[C@H](C(=O)c2ccc3c(c2)OCO3)C1 | 14 | 10 | 8
COc1ccccc1NS(=O)(=O)c1ccc(-c2c(C)noc2C)cc1 | -10 | -4 | -16
COc1ccc(Cn2cnc3c([nH]c4ccc(Br)cc43)c2=O)cc1 | -13 | 0 | 61*
Cc1ccc(N2CC(c3nc4ccccc4n3CCOc3cccc(C)c3)CC2=O)cc1 (stereo unspecified) | 47* | 95* | 48*
O=C(N[C@H]1C[C@@H]2C[C@H]1N(C(=O)NCCc1ccccc1)C2)c1ccccc1 | 22 | 15 | 9
Cc1ccc(C(=O)Cn2c(=O)n(C(C)C)c3nc(-c4ccco4)nc(C(N)=O)c32)c(C)c1 | -242 | 40* | -10
COc1cccc(NC(=O)Nc2ccc(CCc3nc4ccccc4[nH]3)cc2)c1 | 8 | -11 | 42*
Clc1ccc(CN=C(Nc2ccccc2)NC2CC2)c(Cl)c1 | 31* | 11 | 5
Cn1c(=O)c2nc(-c3ccc(Cl)cc3)nnc2n(C)c1=O | 13 | 99* | 19
Cc1nnc(SCCn2c(N3CCC(Cc4ccccc4)CC3)nc3c2c(=O)n(C)c(=O)n3C)s1 | 7 | -2 | -16
O=c1c(-c2nc(C3CC3)no2)cccn1Cc1noc(-c2ccccc2Cl)n1 | 22 | 19 | 11
Cc1ccc(Cn2cc(S(=O)(=O)N3CCCCCC3)ccc2=O)cc1 | 3 | -7 | 3
Cc1cccc(CCN(C(=O)c2ccco2)C(C(=O)NC2CCCC2)c2ccccc2)c1 (stereo unspecified) | 23 | -5 | 1
Cc1ccc(CNC(=O)C2CCCN2c2nnc(N3CCCC3=O)s2)o1 (stereo unspecified) | -50 | -25 | -25
COc1ccc(-c2ccc(-c3nnn(CCN4CCCCC4)n3)cc2)cc1 | 0 | 47* | 18
COCCn1c(C)c(C)c(S(=O)(=O)c2ccc(OC)cc2)c1NC(=O)c1ccccc1 | 11 | 2 | -1
CCn1nnc2c(NCc3ccc4c(c3)OCO4)ncnc21 | 7 | 12 | 2
SMILES | USP30 inh | USP8 inh | USP17 inh
COc1ccc(N2CC(C(=O)Nc3cccc(C)n3)CC2=O)c(OC)c1 (stereo unspecified) | 0 | -1 | -2
Cc1ccc(S(=O)(=O)NC(=O)N(Cc2ccc3c(c2)CCO3)C2CC2)cc1 | 5 | 6 | 0
O=C(CCc1nc(-c2ccccc2F)no1)Nc1nc2ccccc2s1 | 20 | 18 | 7
O=C1N[C@@H]2CN(C(=O)c3ccc(F)cc3)CC[C@H]2CO1 | 25 | 3 | 7
Cn1c(=O)[nH]c(=O)c2c1nc(N(CCO)CCO)n2CCc1ccccc1 | 5 | 10 | -7
COc1nc(OC)nc(N2CCC(NC(=O)C(Cc3ccccc3F)NC(C)=O)CC2)n1 (stereo unspecified) | 42* | 9 | 14
CCOc1cccc(-c2cc(C(=O)Nc3ccc4c(c3)OCO4)c3ccccc3n2)c1 | -302 | 36* | -60
Cc1cn(C)c(C2CN(C(=O)CCn3nnc4ccccc43)CCO2)n1 (stereo unspecified) | -18 | -10 | 0
Nc1nc(/C=C/c2ccc(Cl)cc2)nc(-c2ccccc2O)n1 | 13 | 5 | 36*
C=C1Nc2ccccc2C(=O)N1c1cccc(NC(=O)c2ccc(F)c(F)c2)c1 | -13 | 4 | 5
O=C(Cn1cc(C(=O)C(F)(F)F)c2cc(Br)ccc21)N1CCc2ccccc21 | -3 | 2 | 40*
Cc1ccc(C)c(S(=O)(=O)N2CCN(C(C)c3nc4ccccc4c(=O)[nH]3)CC2)c1 (stereo unspecified) | -18 | 1 | -7
CCOC(=O)C1CCN(Cc2cc(=O)oc3cc(O)c(O)cc23)CC1 | 52* | 91* | 85*
O=C(CCn1c(=O)c2ccccc2n(Cc2cc(=O)n3ccccc3n2)c1=O)NCCc1ccc(Cl)cc1 | 61* | 12 | 48*
O=C(Cn1cnc2c(sc3ccccc32)c1=O)Nc1ccc(F)c(F)c1 | -319 | -15 | 27
COc1ccc(CNc2ncnc3sccc23)cc1OC | -42 | -5 | -21
Cn1c(-c2nnc(SCC(=O)NCCc3ccccc3)o2)cc2ccccc21 | 57* | 23 | 43*
CCN(CC)c1ccc2nnc(CCC(=O)NCC3CCCO3)n2n1 (stereo unspecified) | 10 | -5 | 0
CC(=O)Nc1ccc(NC(=O)c2sc3nc(-c4cccc([N+](=O)[O-])c4)cn3c2C)cc1 | -1 | 20 | 20
CC(=O)c1cnc(-c2ccccn2)s1 | -26 | 44* | 3
Cc1nc(N2CCN(C)CC2)ncc1C(=O)NCCC1=CCCCC1 | -26 | -4 | -18
COc1cccc(C(=O)Nc2cccc3cnccc23)c1 | -15 | 24 | 16
COc1ccccc1NC(=O)C1CCCN(C(=O)c2ccc(Cl)cc2)C1 (stereo unspecified) | 2 | -6 | -10
Fc1ccc(-c2cnc(N3CCN(c4ccccn4)CC3)nc2)cc1 | 31* | 17 | 19
CC(C)(C)OC(=O)N1CCN(C(=O)Cn2c(=O)nc(-c3ccccc3)c3ccccc32)CC1 | 59* | -8 | 33*
SMILES | USP30 inh | USP8 inh | USP17 inh
CN1CCCc2cc(C(=O)NCCCN3CCCC3=O)sc21 | -22 | 0 | 0
Cc1cc(C(=O)N2C[C@H](OCC3CC3)[C@H]3COC[C@H]32)no1 | -8 | 3 | 0
CCn1c(=O)c(-c2ccc(C(=O)Nc3ccccc3F)cc2)nc2cccnc21 | 10 | 0 | 48*
O=C(c1ccn(-c2ccc3ccc(-c4ccccc4)cn23)n1)N1CCOCC1 | i | -42 | -123
CN(C)c1nc2c(c(=O)[nH]c(=O)n2C)n1CC(=O)c1ccccc1 | x | 1 | 3
Cc1ccc(C(=O)NCC(c2ccco2)N2CCCCC2)cc1 (stereo unspecified) | 10 | 5 | 5
Cc1ccc(-c2nc(NC(=O)c3ccccn3)sc2C)cc1 | 24 | -65 | -14
O=C(Nc1ccc(F)cc1)N1C[C@@H]2c3nccn3-c3ccccc3[C@@H]2C1 | -5 | -5 | -8
Cc1ccccc1C(=O)N1CCN(S(=O)(=O)c2c(C)nn(C)c2C)CC1 | 6 | -2 | -1
Cc1ccc(S(=O)(=O)CCC(=O)OCC(=O)c2cc(C)n(-c3ccc4c(c3)OCO4)c2C)cc1 | 3 | 58* | 41*
CC(C)(C)c1cc(NC(=O)C2CCCO2)no1 (stereo unspecified) | -13 | -4 | -3
Cc1cc(N2C(=O)CCS2(=O)=O)ccc1S(=O)(=O)NCCC1=CCCCC1 | 4 | 11 | 6
COc1ccc(OC)c(C(=O)COC(=O)c2ccc3ccccc3n2)c1 | 0 | 19 | 27
O=C(Cn1c(=O)n(Cc2ccc3c(c2)OCO3)c(=O)c2ncccc21)c1ccc(Cl)cc1 | 62* | 73* | 5

From PubChem
